Sampled rows, rich in hits. Any-hit rate of the full collection: about 19%.
DT40 TDP1 no CPT – qHTS for Inhibitors of human tyrosyl-DNA phosphodiesterase 1 (TDP1): qHTS in cells in absence of CPT. DT40 Tdp1-/- hTDP1 cells, no CPT, ATP luminescence, 48 h. AID 686978, 2013. actives 15% (n = 420,000). Potency, µM (top dose mostly 46.2 µM), without a hit: at the top dose activity change, negative = growth inhibition, most hits filed as inhibitors; further: nearly all actives have a fitted effect of over 55% in size
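Camptothecin absent (DMSO only). Human TDP1-complemented DT40 knockout cells, 400 cells/well, 37 °C for minimum 48 hr; ATP measured via CellTiter-Glo, 30 min dark incubation, luminescence.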
DT40 TDP1 CPT – DT40-hTDP1 cell growth loss with CPT. actives 12% (n = 420,000). Potency, µM (highest dose often 46.2 µM), without a hit: at the highest dose activity change, negative = growth inhibition, hits mostly inhibitors. chicken DT40 Tdp1-/-;hTDP1 cells + 20 nM CPT, ATP luminescence, 48 h. AID 686979; further: nearly all actives have a fitted effect of over 55% in size
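Chicken DT40 Tdp1-/- cells complemented with human TDP1, 400 cells/well, exposed to compounds plus 20 nM camptothecin for at least 48 h at 37 C; viability read as ATP content by CellTiter-Glo luminescence.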
VP16 counter – inhibits Gal4-VP16 luciferase reporter, ROR gamma counter-screen. Drosophila S2 Gal4-VP16 UAS-luciferase, luminescence, 20 h. Potency, µM (doses to about 53.6 µM), for the others: at the top dose activity, negative = inhibition, actives largely listed as inhibitors. actives 3.5% (n = 310,000). AID 2546;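 further: Gal4-VP16 expression switched on by copper sulfate through the metallothionein promoter; nearly all actives have a fitted effect of over 50% in size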
TDP1 inh – inhibitors of human tyrosyl-DNA phosphodiesterase TDP1; Q9NUW8; recombinant TDP1, AlphaScreen DNA substrate cleavage; Potency, µM (doses to about 130 µM), without a hit: at the top dose activity change, negative = inhibition, most hits filed as inhibitors; actives 0.28% (n = 350,000); further: nearly all actives have a fitted effect of over 40% in size
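Here, a 5' biotin and 3' phosphotyrosine-FITC DNA oligonucleotide reports Tdp1 activity: intact substrate bridges AlphaScreen beads, while cleavage leaves a 3' phosphate and drops signal. All incubations at room temperature.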
RORgamma inh – ROR gamma (mouse) transcription inhibition. P51450. Drosophila S2 Gal4-RORgamma UAS-luciferase reporter, 20 h. Potency, µM (doses to about 53.6 µM), for the others: at the top dose activity change, negative = inhibition, hits mostly inhibitors. AID 2551. actives 5.4% (n = 310,000); further: nearly all actives have a fitted effect of over 60% in size
Target sequence (P51450 whole entry, looked up, the tested form may be a part): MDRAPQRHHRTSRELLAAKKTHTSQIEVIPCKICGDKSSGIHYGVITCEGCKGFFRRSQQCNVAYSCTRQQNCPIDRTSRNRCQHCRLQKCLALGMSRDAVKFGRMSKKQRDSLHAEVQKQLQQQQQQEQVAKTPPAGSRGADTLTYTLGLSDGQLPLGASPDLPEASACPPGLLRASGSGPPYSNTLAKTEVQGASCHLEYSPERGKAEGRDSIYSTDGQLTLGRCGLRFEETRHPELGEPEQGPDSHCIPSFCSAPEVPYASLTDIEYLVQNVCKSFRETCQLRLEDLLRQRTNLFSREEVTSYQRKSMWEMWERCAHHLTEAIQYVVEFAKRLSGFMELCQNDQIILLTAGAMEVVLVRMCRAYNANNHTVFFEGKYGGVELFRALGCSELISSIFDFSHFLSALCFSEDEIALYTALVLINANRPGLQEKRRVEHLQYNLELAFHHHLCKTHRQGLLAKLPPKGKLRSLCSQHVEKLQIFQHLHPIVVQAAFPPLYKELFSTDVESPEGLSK
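Using a luciferase readout, inhibitors were identified by reduced reporter activity in Drosophila cells coexpressing a copper-inducible Gal4–ROR gamma fusion and UAS-driven Photinus luciferase, incubated 20 hr after 700 uM copper sulfate.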
The depositor's hits bear a star; ? = inconclusive; . = no result given; [ ] = another dose, or the depositor's remark. The call rests on the fitted dose curve; in most records, active means well fitted curve in the direction sought with a large enough effect; inconclusive means small, poorly fitted or top-dose-only effect, or another doubt; inactive means no such curve, though single readings can be large; an effect the other way counts as inactive or inconclusive. On the % scale 0 is the no-effect control and ±100 the full control effect; potency means the concentration at half of the fitted maximal effect.

SMILES	DT40 TDP1 no CPT	DT40 TDP1 CPT	VP16 counter	TDP1 inh	RORgamma inh
CCOc1cc(N2CCOCC2)c(OCC)cc1NC(=O)CSc1ncccc1C(=O)O	6.5µM*	?	.	2%	.
COc1cccc(-n2nnnc2SCC(=O)Nc2ccc(NC(C)=O)cc2)c1	23µM*	?	-9%	.	-34%
COc1ccc(-c2noc(C3CCCN(C(=O)c4ccccc4)C3)n2)cc1 (stereo not given)	?	?	-1%	2%	40%
CCSc1nc2c([nH]c3ccccc32)c(=O)n1-c1cccc(OC)c1	?	?	.	7%	.
O=C(Cc1cccs1)N(Cc1cccs1)C1(C(=O)NC2CCCCC2)CCCCC1	16µM*	26µM*	-1%	-5%	-9%
Cn1c(C(=O)N2CCCC(C(=O)NCCCc3ccccc3)C2)cc2sccc21 (stereo not given)	10µM*	18µM*	1%	7%	8%
CN(/N=C/c1ccc([N+](=O)[O-])o1)c1ccccc1	-20%	0%	?	10%	16%
CC1=NN(C(N)=S)C(=O)C1N=Nc1cccc(C(=O)O)c1 (stereo not given)	17%	28%	?	4%	11µM*
CCOc1ccc(C=C2SC(=O)N(CCN)C2=O)cc1	.	.	-2%	11%	0.63µM*
Cc1nc(Nc2ccncc2)c2oc3ccccc3c2n1	12µM*	10µM*	-4%	4%	1%
Cc1ccc(N2CCCn3c2nc2c3c(=O)n(CC(=O)OCc3ccccc3)c(=O)n2C)cc1C	.	.	3%	-2%	7%
Cc1ccc(CCNC(=O)c2cc3sccc3n2Cc2ccc(C)cc2)cc1	?	-25%	.	-1%	.
C=C1CCN(C(C)C(=O)OCc2cccc(C)c2)S(=O)(=O)c2ccccc21 (stereo not given)	.	.	2%	-12%	5%
COc1ccc(C2C(CN3CCOCC3)C(=O)N2c2ccccc2)cc1 (stereo not given)	?	-3%	-8%[10 µM]	0%	-12%
O=C(N/N=C/c1ccncc1)c1ccc(COc2cccc3cccnc23)cc1	?	?	-6%	2%	-1%
CCOc1cc(N2CCOCC2)c(OCC)cc1NC(=O)c1ccccc1	16µM*	21µM*	-22%	-2%	-3%
Nc1ccc(N=Nc2ccccc2O)c(N)c1	3%	8%	.	.	.
CCOC(=O)N1CCc2c(sc3ncn(C)c(=O)c23)C1	-16%	10%	0%	4%	-14%
COC(=O)N/N=C\c1c(C)[nH]n(-c2ccccc2)c1=O	-13%	2%	?	4%	11µM*
O=C(Cn1cnc2onc(-c3ccc(Cl)cc3)c2c1=O)Nc1ccc(F)cc1	?	?	.	0%	.
CC1(C)CC(=O)C2=C(C1)OC(N)=C(C#N)C21C(=O)N(Cc2ccccc2Cl)c2ccccc21 (stereo not given)	23µM*	?	-2%	2%	1%
Cc1ccc(Nc2cc(C)nc3nc(Cc4ccc(Cl)cc4)nn23)cc1	15µM*	18µM*	.	2%	.
Cc1cccc2sc(NC(=O)CCNS(=O)(=O)c3cccc4nonc34)nc12	18µM*	?	3%	9%	?
O=C(COC(=O)C1=NN(c2ccccc2)C(=O)CC1)Nc1ccc([N+](=O)[O-])cc1C(F)(F)F	-18%	1%	.	1%	.
Cc1nc(N)nc(Nc2ccc(C#N)cc2)c1Br	?	?	-7%	7%	-2%
SMILES	DT40 TDP1 no CPT	DT40 TDP1 CPT	VP16 counter	TDP1 inh	RORgamma inh
O=C(CN1C(=O)NC2(CCCc3ccccc32)C1=O)c1ccc(Br)cc1 (stereo not given)	13µM*	?	.	0%	.
Cc1ccc2cc(CNC(C)(C)C)c(=O)[nH]c2c1	-10%	-3%	-7%	10%	-12%
O=C(NNC(=S)NC(=O)c1cccnc1)c1ccccc1	23µM*	?	?	4%	-12%
CCCCCCSc1ccc([C@@H]2[C@H]3C(=O)N(C)C(=O)[C@H]3[C@]3(C(=O)OC)CCCCN23)cc1	?	?	.	-1%	.
O=C(Nc1ncc(Br)s1)C(Cc1ccccc1)n1cccc1 (stereo not given)	?	?	?	9%	13µM*
COc1ccc(-c2nonc2NC(=O)c2oc3ccccc3c2C)cc1OC	-16%	-25%	4%	-3%	-41%
CCOc1ccc(Nc2cc(Nc3ccccc3OCC)nc(C=C(C#N)C#N)n2)cc1	-1%	6%	-1%	8%	2%
Cc1ccc(OCC(=O)N2CCC3(CC2)CC(=O)c2ccccc2O3)cc1	13µM*	21µM*	.	-9%[0.505 µM]	.
Cc1ccc(NC(=S)N(CCCN2CCCC2)Cc2cccn2Cc2ccc(Cl)cc2)cc1C	21µM*	?	-1%	8%	-17%
O=S(=O)(Nc1ccccc1N1CCCC1)c1ccccc1C(F)(F)F	21µM*	21µM*	.	.	.
CCOC(=O)C(=CNc1cc(C(F)(F)F)ccc1N1CCOCC1)C(=O)OCC	16µM*	?	5%	6%	21%
Cc1cccc(C)c1NC(=S)Nc1ccccc1C(=O)NCc1ccco1	-19%	-1%	-27%	8%	?

Screening results deposited in PubChem by National Center for Advancing Translational Sciences (NCATS).
